These results are taken from PubChem BioAssay (NCI).

Among the test systems are HCT-15 colon; HT29 colon; SNB-75 CNS; SNB-19 CNS; U251 CNS; PC-3 prostate; SK-MEL-5 melanoma; UACC-62 melanoma; LOX IMVI melanoma; SK-MEL-28 melanoma; SK-MEL-2 melanoma; SN12C renal; UO-31 renal; TK-10 renal; ACHN renal; CAKI-1 renal; A498 renal; CCRF-CEM leukemia; MOLT-4 leukemia; EKVX NSCLC.
Common to all, as to assay: NCI-60 one-dose screen, 48 h (100 = growth as untreated, 0 = no growth, -100 = all killed)
Holding throughout (settings): 10 µM unless noted

The panel holds about 83,000 compounds, 20% with a hit somewhere; the sample as a whole holds those more often.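 Method: cells in 96-well plates; compound added at one concentration; 48 h incubation; percent growth measured; values under 10 scored active.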 Active and inactive are the calls of the source.

Consider `CCC(=O)Oc1cc(Cl)c(Cl)cc1Cl`, for which the growth with HCT-15 colon was 103% (inactive); in the assay on HT29 colon, 103% (inactive); in the assay on SNB-75 CNS it was 89.6% (inactive); with SNB-19 CNS, 113% (inactive); with U251 CNS, 98.1% (inactive); in the assay with PC-3 prostate, 96.4% (inactive). Also, the growth is 105% (inactive) in the assay with SK-MEL-5 melanoma; 108% (inactive) in the assay with UACC-62 melanoma; 105% (inactive) in the assay on LOX IMVI melanoma; 104% (inactive) in the assay on SK-MEL-28 melanoma; 103% (inactive) with SK-MEL-2 melanoma; 97.9% (inactive) with SN12C renal. Besides, the growth with UO-31 renal was 95.3% (inactive); with TK-10 renal, 98.5% (inactive); in the assay on ACHN renal it was 101% (inactive); in the assay with CAKI-1 renal, 99.2% (inactive); in the assay with A498 renal it was 83.3% (inactive); in the assay with CCRF-CEM leukemia it was 105% (inactive). Besides, the growth with MOLT-4 leukemia was 111% (inactive).
`CCN(CC)CCCN1C(=O)c2c(c(C)c3c(oc4cc(OC)ccc43)c2C)C1=O`: the growth in the assay with HCT-15 colon is 80.6% (inactive); with HT29 colon it was 86.9% (inactive); with SNB-75 CNS it was 146% (inactive); in the assay on SNB-19 CNS it was 99.1% (inactive); in the assay with U251 CNS it was 103% (inactive); in the assay with PC-3 prostate, 85.3% (inactive). Besides, the growth in the assay with SK-MEL-5 melanoma is 77.6% (inactive); in the assay with UACC-62 melanoma, 102% (inactive); with LOX IMVI melanoma, 87.7% (inactive); in the assay on SK-MEL-28 melanoma it was -82.6% (active); with SK-MEL-2 melanoma it was 112% (inactive); in the assay with SN12C renal, 89.1% (inactive). Besides, the growth with UO-31 renal was 67.4% (inactive); in the assay on TK-10 renal, 112% (inactive); in the assay on ACHN renal it was 63.1% (inactive); in the assay on CAKI-1 renal, 93.2% (inactive); in the assay with A498 renal it was 97.7% (inactive); with CCRF-CEM leukemia, 61% (inactive). Besides, the growth with MOLT-4 leukemia was 93.9% (inactive).
For `CCNC(=O)Oc1ccc(/C(=C(/C)Cc2ccc(OC)cc2)c2ccc(OCCN(CC)CC)cc2)cc1`, the growth in the assay on HCT-15 colon was 2.84% (active); in the assay with HT29 colon, -42.2% (active); in the assay on SNB-75 CNS it was 80.8% (inactive); in the assay with SNB-19 CNS, 74.5% (inactive); in the assay with U251 CNS it was 33.9% (inactive); with PC-3 prostate, 56.5% (inactive). Besides, the growth was -97.1% (active) in the assay on SK-MEL-5 melanoma; -16.4% (active) in the assay on UACC-62 melanoma; -75.2% (active) in the assay with LOX IMVI melanoma; -60% (active) in the assay on SK-MEL-28 melanoma; 86.5% (inactive) in the assay on SK-MEL-2 melanoma; 68.6% (inactive) in the assay with SN12C renal. Further, the growth in the assay with UO-31 renal is 43.1% (inactive); in the assay with TK-10 renal it was 65.9% (inactive); with ACHN renal it was 81.5% (inactive); in the assay with CAKI-1 renal, 61.4% (inactive); in the assay with A498 renal, 80% (inactive); with CCRF-CEM leukemia, 35.6% (inactive). For the same compound, the growth with MOLT-4 leukemia was 14.7% (inactive).
Turning to `CCCn1nc(C(=O)N2CCCCC2)c2c1CCC(N1CCC(c3ccncc3)CC1)C2` (stereo not drawn), the growth in the assay on HCT-15 colon was 105% (inactive); with HT29 colon, 100% (inactive); in the assay with SNB-75 CNS it was 96.1% (inactive); in the assay with SNB-19 CNS, 102% (inactive); with U251 CNS, 101% (inactive); with PC-3 prostate it was 101% (inactive). Moreover, the growth was 102% (inactive) in the assay with SK-MEL-5 melanoma; 112% (inactive) in the assay with UACC-62 melanoma; 98.1% (inactive) with LOX IMVI melanoma; 115% (inactive) in the assay with SK-MEL-28 melanoma; 105% (inactive) in the assay with SK-MEL-2 melanoma; 118% (inactive) in the assay on SN12C renal. The growth in the assay with UO-31 renal was 92.7% (inactive); in the assay on TK-10 renal, 101% (inactive); in the assay on ACHN renal, 105% (inactive); with CAKI-1 renal it was 95.8% (inactive); with A498 renal, 109% (inactive); with CCRF-CEM leukemia, 101% (inactive). In the assay on MOLT-4 leukemia, the growth was 108% (inactive).
Turning to `C=C1CC[C@@H]2[C@](C)(COC(C)=O)[C@H](OC(C)=O)CC[C@@]2(C)[C@@H]1CC(Nc1ccc(S(=O)(=O)Nc2nccs2)cc1)C1=CCOC1=O` (stereo partly drawn), the growth is -39.2% (active) in the assay on HCT-15 colon; -42.7% (active) in the assay on HT29 colon; 28.3% (inactive) in the assay on SNB-75 CNS; 49.1% (inactive) with SNB-19 CNS; 4.21% (active) in the assay with U251 CNS; 21.8% (inactive) in the assay with PC-3 prostate. The growth in the assay on SK-MEL-5 melanoma was 31.4% (inactive); in the assay on UACC-62 melanoma, 21.2% (inactive); in the assay with LOX IMVI melanoma, -88.3% (active); in the assay with SK-MEL-28 melanoma, -16.3% (active); with SK-MEL-2 melanoma, 28.4% (inactive); in the assay with EKVX NSCLC, 73.4% (inactive). In addition, the growth was 15.6% (inactive) in the assay on SN12C renal; 13.5% (inactive) in the assay on UO-31 renal; 55% (inactive) with TK-10 renal; 55.9% (inactive) in the assay with CAKI-1 renal; 85% (inactive) in the assay with A498 renal; -27.7% (active) in the assay with CCRF-CEM leukemia. Also, the growth with MOLT-4 leukemia was -4.45% (active).
Consider `COc1ccc(/C=C/C(=O)c2cc3c(N)c(C(=O)Nc4ccccc4)sc3nc2C)cc1`, for which the growth in the assay with HCT-15 colon is 5.97% (active); in the assay with HT29 colon, -3.68% (active); with SNB-75 CNS it was 11.9% (inactive); with SNB-19 CNS, 1.78% (active); in the assay on U251 CNS, 1.52% (active); in the assay with PC-3 prostate it was 17.1% (inactive). For the same compound, the growth is 4.63% (active) with SK-MEL-5 melanoma; 22.9% (inactive) with UACC-62 melanoma; 2.65% (active) with LOX IMVI melanoma; 52% (inactive) with SK-MEL-28 melanoma; 53.1% (inactive) with SK-MEL-2 melanoma; 47% (inactive) in the assay with EKVX NSCLC. The growth with SN12C renal was 12.5% (inactive); in the assay on UO-31 renal, 35.2% (inactive); in the assay with TK-10 renal, 36.9% (inactive); in the assay with CAKI-1 renal it was 23.1% (inactive); with A498 renal, 18.6% (inactive); in the assay on CCRF-CEM leukemia, 16.3% (inactive). Besides, the growth with MOLT-4 leukemia was 30.9% (inactive).
As to `COc1cc2cc(NCc3ccncc3)nc(C)c2cc1OC`, the growth in the assay with HCT-15 colon is 82.9% (inactive); with HT29 colon, 91.6% (inactive); with SNB-75 CNS, 97% (inactive); in the assay with SNB-19 CNS it was 93.8% (inactive); with U251 CNS, 78.5% (inactive); in the assay on PC-3 prostate it was 77.8% (inactive). In addition, the growth is 95.2% (inactive) in the assay on SK-MEL-5 melanoma; 97.8% (inactive) with UACC-62 melanoma; 88% (inactive) in the assay on LOX IMVI melanoma; 99.2% (inactive) with SK-MEL-28 melanoma; 100% (inactive) in the assay on SK-MEL-2 melanoma; 97.1% (inactive) in the assay on SN12C renal. Further, the growth was 89.8% (inactive) in the assay with UO-31 renal; 83.5% (inactive) in the assay with TK-10 renal; 101% (inactive) with ACHN renal; 82.3% (inactive) in the assay on CAKI-1 renal; 72.4% (inactive) in the assay on A498 renal; 112% (inactive) in the assay on CCRF-CEM leukemia. Besides, in the assay with MOLT-4 leukemia, the growth was 109% (inactive).
